Measurements as given in PubChem BioAssay (NCATS).
Records with an inconclusive call do not appear. Values without a mark were called inactive. Calls of active or inactive are those of the source. Calls come from the whole dose curve; as a rule, active = well fitted inhibition curve with a large enough effect; inconclusive = small, poorly fitted or top-dose-only effect; inactive = flat fitted curve, though single readings scatter.

Assay: P-glycoprotein substrates identified in KB-8-5-11 adenocarcinoma cell line, qHTS therapeutic library screen (AID 1346987); note: nearly all actives have a fitted effect of over 65% in size
Conditions: KB-8-5-11 (P-gp overexpressing) viability, CellTiter-Glo, 72 h; series mostly up to 44.5 µM; activity change, negative = cytotoxicity: at the top concentration
Procedure, shortened: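 KB-8-5-11: colchicine-selected sub-line of KB-3-1 over-expressing P-gp; assay medium lacked colchicine. 72 h drug exposure at 37 degree C, CellTiter-Glo.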
% is set by controls: 0 for no effect and ±100 for the full control effect; potency is the fitted concentration of half-maximal effect.

Compound	activity change, negative = cytotoxicity	Potency	outcome
ClCC1CO1 (stereo not drawn)	-1.3%		
CN1C(=O)c2ccccc2NC(=O)C1Cc1ccccc1 (stereo not drawn)	2.5%		
CC(C)(O)[C@@H]1[C@H]2OC(=O)[C@@H]1[C@]1(O)C[C@H]3O[C@]34C(=O)O[C@H]2[C@]14C		inactive	
C=CC(C)(C)c1[nH]c2cccc3c2c1C[C@@H]1[C@@H]3[C@@H](OC(C)=O)[C@H](C)CN1C	1.73%		
CCC(=O)O[C@]1(c2ccccc2)CCN(C)C[C@H]1C	-14.3%		
CCc1c(C(=O)C(N)=O)c2c(OCC(=O)OC)cccc2n1Cc1ccccc1	-1.83%		
C[C@H]1C(=O)O[C@H]2[C@H](O)[C@]34C5OC(=O)[C@]3(O[C@@H]3OC(=O)[C@H](O)C34[C@H](C(C)(C)C)[C@H]5O)C12O (stereo partly drawn)			inactive [at 17.3 µM]
COc1ccc2c3c1O[C@H]1[C@@H](O)C=C[C@H]4[C@@H](C2)NCC[C@@]341		inactive	
CCC1(c2ccccc2)C(=O)NC(=O)N(C(=O)c2ccccc2)C1=O (stereo not drawn)	-14.3%		
S=C(S)N1CCNCC1	-0.146%		
CCNC(C)Cc1cccc(C(F)(F)F)c1 (stereo not drawn)	-4.34%		
CC(=O)OO	-9.37%		
COc1cc(C(=O)O[C@H]2[C@@H]3C=CO[C@@H](O[C@@H]4O[C@H](CO)[C@@H](O)[C@H](O)[C@H]4O)[C@@H]3[C@@]3(CO)O[C@@H]23)ccc1O			inactive [at 17.3 µM]
c1ccc2sc(SNC3CCCCC3)nc2c1	1.83%		
CC(=O)O[C@H]1CC[C@H]2[C@@H]3CCC4=CC(=O)CCC4=C3C=C[C@]12C		7.31 µM (active)	
CCCC(C)(COC(N)=O)COC(=O)NC1CC1 (stereo not drawn)	-7.22%		
C[N+]1([O-])[C@@H]2CC[C@H]1CC(OC(=O)C(CO)c1ccccc1)C2 (stereo partly drawn)		inactive	
CCC1(c2ccccc2)C(=O)NC(=O)N(C)C1=O (stereo not drawn)	2.89%		
[S]=[Sb](=[S])[S][Sb](=[S])=[S]	-2.17%		

Compound	activity change, negative = cytotoxicity	Potency	outcome
CCC1(CC)C(=O)NC(=O)N(C)C1=O	-10.1%		
Cc1cc(C(=O)CN2CCCC2)c(C)n1-c1ccc(F)cc1		inactive	
O=CC=O	2.32%		
O=C1C[C@@H]2OCC=C3CN4CC[C@]56c7ccccc7N1[C@H]5[C@H]2[C@H]3C[C@H]46 (tested in a mixture with another compound)		inactive	
CC[C@H]1CN2CC[C@H]1C[C@@H]2[C@@H](O)c1ccnc2ccc(OC)cc12	-6.53%		
CN1c2ccccc2C(NCCCCCCC(=O)O)c2ccc(Cl)cc2S1(=O)=O (stereo not drawn)	0.529%		
CC(C)C1(OO)C=C2C(=O)CC3C(C)(C(=O)O)CCCC3(C)C2CC1 (stereo not drawn)	6.94%		
CC(=O)O[C@H]1C[C@H](O[C@H]2[C@@H](O)C[C@H](O[C@H]3[C@@H](O)C[C@H](OC4CC[C@@]5(C)[C@H](CC[C@@H]6[C@@H]5CC[C@]5(C)[C@@H](C7=CC(=O)OC7)CC[C@]65O)C4)O[C@@H]3C)O[C@@H]2C)O[C@H](C)[C@H]1O[C@@H]1O[C@H](CO)[C@@H](O)[C@H](O)[C@H]1O (stereo partly drawn)		0.259 µM (active)	
c1csc(C2(N3CCCCC3)CCCCC2)c1	-3.63%		
COC(=O)C1(C)CCC(=O)C2(C)c3c(O)cc(C(C)C)cc3C(O)C(OC(C)=O)C12 (stereo not drawn)	5.72% [at 17.3 µM]		
CCN1CC2(COC)C3[C@@H](OC)C4C1C3(C1C[C@]3(O)[C@H](OC(=O)c5ccccc5)C1[C@]4(OC(C)=O)[C@@H](O)[C@@H]3OC)[C@H](OC)C[C@H]2O (stereo partly drawn)			inactive
OC[C@@H](O)[C@H]1O[C@@H]2O[C@H](C(Cl)(Cl)Cl)O[C@@H]2[C@H]1O	10.5%		
c1ccc(C2(N3CCCC3)CCCCC2)cc1	-14.9%		
O=C(NC(=O)c1c(F)cccc1F)Nc1ccc(Cl)c(Oc2ncc(C(F)(F)F)cc2Cl)c1	-7.73%		
Clc1ccc(Cl)cc1	-7.28%		
COC1CC(=O)C23C(=O)NC(CC(C)C)C2C(C)=C(C)C(OO)C3/C=C(\C)CCC(O)C1O (stereo not drawn)	1.92% [at 17.3 µM]		
COC1=CC(=O)O[C@@H](/C=C/c2ccccc2)C1			inactive
C[C@]12CC[C@H]3[C@@H](CCC4=C(Cl)C(=O)CC[C@@]43C)[C@@H]1CC[C@@H]2O		13 µM (active)	
O=[N+]([O-])C(Br)(CO)CO	0.958%		
